Data as given in PubChem BioAssay.
Calls of active or inactive are those of the source.

Assays:
[1] = E. coli DRC41 culture turbidity changes, primary screen, E. coli filamentation inducer project, strain DRC41, OD650, 48 h (AID 1152);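 further: E. coli MC1000 strain DRC41 lacking acrAB efflux pump and sulA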; conditions: E. coli DRC41 (acrAB sulA), higher = more signal, called active from +8 up or from −8 down
[2] = small-molecule binders of probe aLefty1, primary screen, biochemical, small-molecule microarray, 635/667 nm fluorescence (AID 1153); conditions: higher = more signal;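 further: score merges spot fluorescence with signal-to-noise ratio from the scanned slide images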
[3] = PSAC antagonists in infected red cells, primary screen, cell-based, P. falciparum Indochina, OD700, 1 h (AID 1154); conditions: P. falciparum Indochina infected RBC osmotic lysis, higher = more signal, called active from +8 up or from −8 down
[4] = PSAC antagonists in infected red cells, primary screen, cell-based, P. falciparum Indochina, OD700, 2 h (AID 1155);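 further: lysis reports solute entry through the parasite surface anion channel PSAC; channel blockers reduce lysis of infected cells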; conditions: P. falciparum Indochina infected erythrocytes, osmotic lysis OD700; higher = more signal, called active from +8 up or from −8 down
[5] = osmotic lysis modulators in infected erythrocytes, primary screen, PSAC antagonist project, cell-based, P. falciparum Indochina, OD700, 3 h (AID 1156); conditions: higher = more signal, called active from +8 up or from −8 down
[6] = PSAC antagonists in infected red cells, primary screen, cell-based, P. falciparum Indochina, OD700, 18 h (AID 1157); conditions: P. falciparum Indochina infected erythrocytes, osmotic lysis OD700, 18 h; higher = more signal, called active from +8 up or from −8 down
[7] = modulators of S6 phosphorylation in cells, primary screen, cell-based, A549, cytoblot, luminescence, serum-stimulated (AID 1158); conditions: A549 phospho-S6 cytoblot, 5 h, higher = more signal;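 further: serum-stimulated A549 lung adenocarcinoma cells; signal is phosphorylated S6 detected by cytoblot immunostaining with HRP secondary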
[8] = molecular target: NADPH oxidase 2 (Homo sapiens) (UniProt P04839); test: NOX2-dependent H2O2 signal modulators, primary screen, NOX inhibitor project, cell-based, HEK293-NOX2, PMA-stimulated, Amplex Red fluorescence (AID 1159); conditions: 45 min, higher = more signal, called active from +8 up or from −8 down; further: test concentration not given here
[9] = molecular target: NADPH oxidase 4 (Homo sapiens) (UniProt Q9NPH5); test: NOX4-dependent H2O2 signal modulators, primary screen, NOX inhibitor project, cell-based, HEK293-NOX4, tetracycline-induced, Amplex Red fluorescence (AID 1160); conditions: 45 min, higher = more signal, called active from +8 up or from −8 down
[10] = molecular target: NADPH oxidase 5 (Homo sapiens) (UniProt Q96PH1); test: NOX5-dependent H2O2 signal modulators, primary screen, NOX inhibitor project, cell-based, HEK293-NOX5, Amplex Red fluorescence (AID 1161); conditions: HEK293-NOX5, ionomycin, 45 min, higher = more signal
Chain of NADPH oxidase 5 (Homo sapiens) (Q96PH1 whole entry, looked up): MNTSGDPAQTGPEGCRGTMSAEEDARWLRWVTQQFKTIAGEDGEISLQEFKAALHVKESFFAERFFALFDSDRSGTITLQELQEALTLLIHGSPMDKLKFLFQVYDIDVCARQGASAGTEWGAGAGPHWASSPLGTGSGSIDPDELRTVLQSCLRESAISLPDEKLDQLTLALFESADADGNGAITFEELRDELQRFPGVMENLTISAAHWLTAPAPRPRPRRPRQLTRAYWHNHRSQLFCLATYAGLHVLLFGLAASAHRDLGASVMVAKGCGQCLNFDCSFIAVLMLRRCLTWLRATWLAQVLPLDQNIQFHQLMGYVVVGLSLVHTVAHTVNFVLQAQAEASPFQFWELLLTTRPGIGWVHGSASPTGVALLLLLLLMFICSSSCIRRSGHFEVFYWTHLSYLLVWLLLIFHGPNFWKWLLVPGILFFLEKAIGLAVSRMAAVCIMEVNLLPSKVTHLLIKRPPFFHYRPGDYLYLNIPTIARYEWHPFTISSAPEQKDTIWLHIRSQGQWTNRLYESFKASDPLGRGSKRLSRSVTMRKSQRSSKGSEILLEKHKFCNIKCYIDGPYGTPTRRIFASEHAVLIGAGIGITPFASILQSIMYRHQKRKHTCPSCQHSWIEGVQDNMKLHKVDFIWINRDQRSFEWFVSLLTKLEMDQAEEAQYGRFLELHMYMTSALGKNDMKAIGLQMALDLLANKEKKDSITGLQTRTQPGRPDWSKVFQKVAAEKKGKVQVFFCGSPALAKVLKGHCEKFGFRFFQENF

Chain of NADPH oxidase 2 (Homo sapiens) (P04839 whole entry, looked up): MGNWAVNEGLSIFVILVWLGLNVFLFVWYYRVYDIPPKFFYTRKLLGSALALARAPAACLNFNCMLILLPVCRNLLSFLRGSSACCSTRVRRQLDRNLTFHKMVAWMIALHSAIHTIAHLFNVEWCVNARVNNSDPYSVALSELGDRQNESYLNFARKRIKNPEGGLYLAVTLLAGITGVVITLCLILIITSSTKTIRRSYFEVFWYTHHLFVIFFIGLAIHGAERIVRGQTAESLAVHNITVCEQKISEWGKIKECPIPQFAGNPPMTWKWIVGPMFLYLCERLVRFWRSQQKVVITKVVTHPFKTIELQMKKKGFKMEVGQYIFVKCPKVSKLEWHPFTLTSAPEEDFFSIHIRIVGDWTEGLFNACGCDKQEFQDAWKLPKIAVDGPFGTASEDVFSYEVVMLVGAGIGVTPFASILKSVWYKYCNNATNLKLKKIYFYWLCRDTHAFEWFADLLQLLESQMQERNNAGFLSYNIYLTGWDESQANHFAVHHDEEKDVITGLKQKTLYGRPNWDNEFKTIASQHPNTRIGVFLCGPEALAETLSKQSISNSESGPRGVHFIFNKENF
Chain of NADPH oxidase 4 (Homo sapiens) (Q9NPH5 whole entry, looked up): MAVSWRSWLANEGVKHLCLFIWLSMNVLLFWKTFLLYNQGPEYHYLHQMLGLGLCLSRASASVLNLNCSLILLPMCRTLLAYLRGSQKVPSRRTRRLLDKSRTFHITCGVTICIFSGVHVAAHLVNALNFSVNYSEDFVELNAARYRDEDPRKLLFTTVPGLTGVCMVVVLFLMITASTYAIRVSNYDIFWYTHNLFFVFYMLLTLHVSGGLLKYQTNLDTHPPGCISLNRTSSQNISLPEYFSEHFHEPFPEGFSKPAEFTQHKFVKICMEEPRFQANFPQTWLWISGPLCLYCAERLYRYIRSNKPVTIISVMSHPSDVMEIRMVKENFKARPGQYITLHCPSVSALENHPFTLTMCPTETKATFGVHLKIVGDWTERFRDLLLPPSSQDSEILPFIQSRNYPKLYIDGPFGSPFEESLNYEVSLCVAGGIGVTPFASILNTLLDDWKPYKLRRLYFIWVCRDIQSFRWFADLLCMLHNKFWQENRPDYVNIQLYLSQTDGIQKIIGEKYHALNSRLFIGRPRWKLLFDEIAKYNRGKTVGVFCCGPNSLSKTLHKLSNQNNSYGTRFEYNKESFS

Compound	z-score [1]	composite z-score [2]	z-score [3]	z-score [4]	z-score [5]	z-score [6]	z-score [7]	z-score [8]	z-score [9]	z-score [10]
CC(C)C(O)C1C=CC2C(=O)N(C)C(=O)C2N1N1CCCCC1 (stereo not given)	-1.77 (inactive)	0.134	0.193 (inactive)	1.22 (inactive)	0.0667 (inactive)	1 (inactive)	-0.87	-0.569 (inactive)	-0.278 (inactive)	-1.52
CCCNC(=O)[C@@]1(C)c2ccccc2C(=O)N(C(C)C)[C@H]1c1ccc(CO)cc1	-0.374 (inactive)	0.0371	4.24 (inactive)	-0.445 (inactive)	2.44 (inactive)	-0.804 (inactive)	2.12	-2.39 (inactive)	-2.3 (inactive)	-3.6
COc1ccc(CCNC(=O)[C@@]2(C)c3ccccc3C(=O)N(Cc3ccccc3)[C@H]2c2ccc(CO)cc2)cc1	1.09 (inactive)	0.187	6.03 (inactive)	0.219 (inactive)	0.474 (inactive)	-0.73 (inactive)	2.24	-3.58 (inactive)	-3.9 (inactive)	-4.78
COCCCNC(=O)[C@@]1(Cc2ccccc2I)c2ccccc2C(=O)N(Cc2ccccc2)[C@H]1c1ccc(CO)cc1	0.263 (inactive)	0.243	11.1 (active)	2.37 (inactive)	1.85 (inactive)	1.43 (inactive)	-0.231	0.0296 (inactive)	0.779 (inactive)	0.242
O=C(NCC(O)CO)[C@@]1(Cc2ccccc2)N=C(c2ccc(OCCCO)cc2)O[C@H]1c1ccccc1 (stereo not given in full)	0.931 (inactive)	0.828	19.8 (active)	3.69 (inactive)	1.88 (inactive)	1.28 (inactive)	-0.142	-0.513 (inactive)	1.63 (inactive)	1.16
CN1C(=O)C2C=CC(C(O)c3ccccc3)N(NC(=O)OC(C)(C)C)C2C1=O (stereo not given)	-1.18 (inactive)	0.199	-0.0278 (inactive)	0.519 (inactive)	0.303 (inactive)	1.25 (inactive)	-1.04	-1.08 (inactive)	-0.302 (inactive)	-1.87
COc1cc2c(cc1O)C(c1ccc(CN3CCCC3)cc1)N(Cc1sc3ccccc3c1Cl)CC2 (stereo not given)	0.13 (inactive)	-0.113	12.5 (active)	2.66 (inactive)	0.913 (inactive)	1.7 (inactive)	0.0223	-3.44 (inactive)	-3.41 (inactive)	-4
[N-]=[N+]=NCc1ccccc1[C@@H]1OC(c2ccc(OCCCO)cc2)=N[C@]1(Cc1ccccc1N=[N+]=[N-])C(N)=O	-0.386 (inactive)	0.636	20.5 (active)	2.68 (inactive)	1.5 (inactive)	0.54 (inactive)	-0.0826	-1.07 (inactive)	-0.527 (inactive)	0.12
COc1cc(NN2C(C(O)c3ccccc3)C=CC3C(=O)N(c4ccccc4)C(=O)C32)cc(OC)c1OC (stereo not given)	-0.26 (inactive)	0.644	1.38 (inactive)	0.0862 (inactive)	0.86 (inactive)	-0.325 (inactive)	0.838	-3.61 (inactive)	-4.63 (inactive)	-7.16
[N-]=[N+]=NCc1ccccc1[C@H]1OC(c2ccc(OCCCO)cc2)=N[C@@]1(Cc1ccccc1)C(=O)O	-1.02 (inactive)	-0.166	17.6 (active)	1.59 (inactive)	-0.907 (inactive)	0.246 (inactive)	-0.239	0.861 (inactive)	1.27 (inactive)	1.65
CC1CC/C=C\[C@H]2OC34C=CCN(CCN5CCOCC5)C(=O)[C@H]3N(CCCCCO)C(=O)[C@@H]4C2C(=O)O1 (stereo not given in full)	-0.346 (inactive)	-0.409	0.851 (inactive)	0.618 (inactive)	0.007 (inactive)	0.257 (inactive)	0.165	0.545 (inactive)	-0.277 (inactive)	1.03
CC(c1ccccc1)C(O)C1C=CC2C(=O)N(Cc3ccccc3)C(=O)C2N1n1cnnc1 (stereo not given)	-2.13 (inactive)	-0.13	1.78 (inactive)	0.975 (inactive)	0.0175 (inactive)	0.929 (inactive)	-0.396	-0.217 (inactive)	-1.09 (inactive)	-1.02
COCCn1c(C(=O)N(C)C)cc2c1C[C@H]1CN(C(=O)c3ccccc3)[C@@](Cc3ccc(F)cc3)(C(=O)OC)[C@@H]21	0.118 (inactive)	0.211	0.666 (inactive)	-0.34 (inactive)	-0.0451 (inactive)	0.397 (inactive)	-0.17	0.395 (inactive)	0.211 (inactive)	-1.69
C=C(C(=O)CC[C@H](OC(=O)c1cccnc1)c1ccccc1OCCO)C(C)C	-0.378 (inactive)	0.188	9.51 (active)	0.943 (inactive)	0.611 (inactive)	0.381 (inactive)	0.142	-1.85 (inactive)	-0.81 (inactive)	-2.03
C=CCOC(=O)[C@H]1[C@@H]2C(=O)O[C@@H](c3ccccc3)[C@@H](c3ccccc3)N2[C@@H](c2ccc(OCCOC(=O)[C@@H]3C[C@@H]4C(=O)NCC(=O)N4[C@@H]3c3ccc(O)cc3)cc2)[C@]12C(=O)Nc1ccc(I)cc12	-0.481 (inactive)	0.0545	1.63 (inactive)	1.39 (inactive)	1.49 (inactive)	0.816 (inactive)	0.361	1.57 (inactive)	1.28 (inactive)	1.61
COCCOC(=O)N1C(=O)[C@@]2(c3cc(C#CC4=CCCCC4)ccc31)[C@H](C(=O)N1CCN(c3ncccn3)CC1)[C@H]1C(=O)O[C@H](c3ccccc3)[C@H](c3ccccc3)N1[C@@H]2c1ccc(OCCO)cc1	-0.0557 (inactive)	0.894	5.23 (inactive)	1.85 (inactive)	0.251 (inactive)	0.657 (inactive)	0.212	0.977 (inactive)	0.645 (inactive)	0.934
O=[N+]([O-])c1ccc(C[n+]2ccc(CCCO)cc2)o1	-0.934 (inactive)	-0.0162	1.21 (inactive)	0.331 (inactive)	0.616 (inactive)	0.377 (inactive)	0.437	0.00328 (inactive)	-3.09 (inactive)	-0.4
COc1ccc(C#Cc2ccc3c(c2)[C@]2(C(=O)N3)[C@H](c3ccc(OCCO)cc3)N3[C@H](c4ccccc4)[C@H](c4ccccc4)OC(=O)[C@H]3[C@@H]2C(=O)Nc2nc3ccccc3s2)cc1	1.84 (inactive)	0.547	2.24 (inactive)	2.11 (inactive)	2.04 (inactive)	1.94 (inactive)	0.418	1.7 (inactive)	0.74 (inactive)	0.177
CN(C)CCCC[C@@H]1NC(=O)[C@H]2C[C@@H](C(=O)NCCCCCNC(=O)CS)[C@@H](c3ccc(O)cc3)N2C1=O	0.445 (inactive)	-0.0196	0.93 (inactive)	0.683 (inactive)	-0.988 (inactive)	0.153 (inactive)	-0.0137	0.394 (inactive)	-0.265 (inactive)	0.877
CCOC(=O)C[C@H]1[C@H](OC(=O)c2ccc(C(=O)c3ccccc3)cc2)[C@@H](NC(=O)c2ccc3ccccc3n2)c2cc(OCCCO)ccc2N1C(=O)c1ccc2ccccc2n1	1.14 (inactive)	0.464	5.2 (inactive)	1.1 (inactive)	-0.327 (inactive)	0.579 (inactive)	0.495	-0.0371 (inactive)	0.532 (inactive)	1.03
C=CCC(OC(C)=O)[C@@H]1[C@@H](N(Cc2ccc(-c3cccc(C(F)(F)F)c3)o2)C(=O)Cc2ccc(OC)cc2)c2cc(OCCCO)ccc2N1C(=O)Cc1ccc(OC)cc1 (stereo not given in full)	1.12 (inactive)	-0.0547	1.66 (inactive)	-0.139 (inactive)	0.777 (inactive)	-0.176 (inactive)	1.37	-2.27 (inactive)	-1.82 (inactive)	-1.89
COc1ccc([Si](C)(C)[C@@H]2[C@@H](CCO)O[C@]3(C(=O)N(Cc4cccc(N5CCCCC5=O)c4)c4ccccc43)[C@H]2C)cc1	-0.402 (inactive)	0.236	5.77 (inactive)	2.69 (inactive)	0.703 (inactive)	2 (inactive)	-0.549	-2.79 (inactive)	-0.322 (inactive)	1.54
[N-]=[N+]=NCc1ccccc1C[C@@]1(C(=O)NCc2ccccc2)N=C(c2ccc(OCCCO)cc2)O[C@@H]1c1ccccc1CN=[N+]=[N-]	0.561 (inactive)	0.7	26.1 (active)	15.3 (active)	1.58 (inactive)	1.87 (inactive)	-0.633	-1.03 (inactive)	-0.17 (inactive)	-0.353
COC(=O)[C@@]1(Cc2ccc(OC)cc2)[C@H]2c3cc(C(=O)N(C)C)n(Cc4ccc(OC)c(OC)c4)c3C[C@H]2CN1C(=O)c1ccccc1	-1.86 (inactive)	1.14	2.55 (inactive)	0.807 (inactive)	0.804 (inactive)	1.23 (inactive)	-0.574	0.178 (inactive)	1.13 (inactive)	2.18
CC(C)[Si]1(C(C)C)O[C@@H](c2ccccc2)c2cc(-c3ccc(-c4ccc(Cl)c(Cl)c4)o3)nc(CCc3ccccc3)c21	-0.792 (inactive)	-0.0428	3.36 (inactive)	0.652 (inactive)	-0.443 (inactive)	-0.0811 (inactive)	-0.507	0.903 (inactive)	0.928 (inactive)	0.44
[N-]=[N+]=Nc1ccccc1[C@H]1OC(c2ccc(OCCCO)cc2)=N[C@@]1(CCS(=O)(=O)c1ccccc1)C(=O)N1CCOCC1	0.399 (inactive)	1.48	31 (active)	23.6 (active)	1.88 (inactive)	4.6 (inactive)	0.211	0.404 (inactive)	1.56 (inactive)	1.36
O=C1OCC=C[C@H]2OC34C=CCN(CCN5CCOCC5)C(=O)[C@H]3N(CCCCCCO)C(=O)[C@@H]4[C@@H]12 (stereo not given in full)	-0.416 (inactive)	0.0253	4.96 (inactive)	1.32 (inactive)	1.21 (inactive)	0.404 (inactive)	1.07	1.51 (inactive)	-0.325 (inactive)	1.92
